Rows were chosen to be rich in hits. Some 20% of all compounds tested hit in one or more screens of this group.
CHX counter: affects cycloheximide protein synthesis inhibition readout, counter-screen. AID 2314. max response, %. 12% of 300,000 active. cell reporter, cycloheximide protein synthesis inhibition counterscreen; in the data active = max response mostly above about 13%, no sharp cut-off; inactive = mostly below about 14%; note: read at 38.3 µM for the half of the compounds with a filed dose; 0% is about no effect
HCMV inh: human cytomegalovirus inhibition; activity change, negative = inhibition, % at 57.5 µM; HFF cells, HCMV-luciferase reporter, 72 h; stronger effect = lower value; 4.5% of 410,000 active; AID 1259415; in the data active = activity change below about -60%; inconclusive = no clear call, values can overlap the other calls; inactive = above about -39%; note: % is set by controls: 0 for no effect and ±100 for the full control effect
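Compounds were evaluated in HFFs infected with an HCMV luciferase reporter virus (MOI 1 PFU/cell). Luciferase in lysates collected 72 h post infection served as the replication measure.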
Shiga inhibitor: Shiga toxin inhibition; Vero cells, Shiga toxin protein synthesis inhibition reporter; inhibition, % at 38.7 µM; 9.2% of 290,000 active; in the data active = inhibition mostly above about 28%, no sharp cut-off; inactive = mostly below about 43%; note: 0% is about no effect
Pf growth 96h: P. falciparum growth inhibition at 96 hours | Potency, µM (doses to about 28.7 µM), without a hit: at the top dose activity change, negative = inhibition, actives largely listed as inhibitors | 6.9% of 320,000 active | P. falciparum luciferase reporter growth, 96 h; note: potency is the fitted concentration of half-maximal effect; % is set by controls: 0 for no effect and ±100 for the full control effect
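Delayed-death screen, second-generation endpoint: infected erythrocytes, 2% hematocrit, 0.05% parasitemia final; 96 hours at 37 C, 5% CO2; luciferase detection reagent; luminescence decrease equals reduced growth.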
Pf growth 48h: P. falciparum growth inhibition at 48 hours (one generation). P. falciparum luciferase growth in erythrocytes, 48 h. Potency, µM (doses to about 28.7 µM), inactives show at the highest dose activity change, negative = inhibition, most hits filed as inhibitors. 5.9% of 310,000 active. AID 504832; note: potency is the fitted concentration of half-maximal effect; % is set by controls: 0 for no effect and ±100 for the full control effect
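Erythrocytes infected with P. falciparum carrying an integrated firefly luciferase reporter (2% hematocrit, 0.1% parasitemia final) were exposed to compounds in RPMI 1640 with 0.5% Albumax at 37 C, 5% CO2. Growth inhibition was scored as reduced luminescence.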
* marks the source's active call; other numbers are inactive results; u = inconclusive; x = no result shown; + = active, no number; ! = not confirmed by another sample; [ ] = another dose, or the depositor's remark. Unless noted, calls come from the whole dose curve; as a rule, active = well fitted inhibition curve with a large enough effect; inconclusive = small, poorly fitted or top-dose-only effect, or another doubt; inactive = no such curve, though single readings can be large or run the other way.

SMILES	CHX counter	HCMV inh	Shiga inhibitor	Pf growth 96h	Pf growth 48h
CC(=O)c1ccc(NC(=O)Cn2cnc3nc4c(cc3c2=O)CC(C)CC4)cc1 (stereo unspecified)	x	26	x	x	x
CCc1ccccc1NC(=O)Cn1c(=O)oc2ccccc21	x	0	x	x	x
Cc1c(C)n(C)c2ccc(C(=O)NCCCN3CCCCC3C)cc12 (stereo unspecified)	-3	+!	-5	6.6µM*	-22%
COc1ccc(N2C(=O)CN(Cc3cc(OC)c(OC)c(OC)c3)C2=S)cc1	10	-32	-8	10%	u
O=C(Nc1ccc2nc(C(F)(F)F)[nH]c2c1)[C@@H]1O[C@H](CO)[C@@H](O)[C@H]1O	x	-23	x	x	x
Cc1[nH]c2ccccc2c1C(=O)C(C)OC(=O)c1ccc(Cl)nc1 (stereo unspecified)	x	-4	x	-34%	u
COC(=O)c1c(NC(=O)C2C3CCC(C3)C2C(=O)O)sc2c1CCCCC2 (stereo unspecified)	13	-11	51*	u	5%
CN(CC(=O)Nc1ccc(OC(F)(F)F)cc1)S(=O)(=O)c1ccc2c(c1)CCC(=O)N2	x	-20	x	x	x
Cc1nc(-c2ccc(S(=O)(=O)NCc3ccccn3)s2)cs1	7	-7	14	-2%	29%
CC(C)C[C@H]1CNC(=S)N1C[C@H]1CCCN1C[C@H](CC(C)C)N1C[C@H](Cc2ccc(O)cc2)N(CC2CCCCCC2)C1=S	x	-101*	x	x	x
COCCCN(C(=O)CCOc1ccccc1C)c1c(N)n(Cc2ccccc2)c(=O)[nH]c1=O	x	-14	x	u	13µM*
CCCCN([C@H](CO)C(C)C)S(=O)(=O)c1ccccc1Br	x	-15	x	x	x
COc1cccc(C(c2nnnn2Cc2ccccc2)N2CCN(C(=O)c3ccco3)CC2)c1OC (stereo unspecified)	-1	-40	-4	u	9.3µM*
CCCCN1CC(N2CCCCC2)CS1(=O)=O (stereo unspecified)	x	-18	x	x	x
c1ccc(-n2nnnc2Cc2nnnn2-c2ccccc2)cc1	-2	-30	-6	7%	u
COc1ccc2c(c1)[C@@H](NC(=O)OCc1ccccc1)[C@H](C)[C@@H](c1ccccc1)N2C(=O)NC(C)C	x	-10	x	x	x
CCCCCCCCN	x	-12	x	x	x
Cc1ccccc1CN1CCC(n2nccc2NC(=O)c2cccnc2)CC1	-1	1	-14	9.3µM*	u
O=C(NNC(=O)c1ccc(Br)s1)c1ccc(F)c(S(=O)(=O)N2CCOCC2)c1	x	-31	x	10µM*	-12%
COc1ccc(C(=O)Nc2ccc(Cc3ccncc3)cc2)cc1Br	-1	10	21	-3%	-10%
O=C(NCc1cccs1)c1cc(-c2ccccc2)on1	30*	41	118*	7%	95%
O=C(Nc1cc([N+](=O)[O-])ccc1O)c1cccc(C(=O)Nc2cc([N+](=O)[O-])ccc2O)c1	-1	21	-4	-10%	18%
COc1cccc2sc(Nc3nnc(-c4cccs4)o3)nc12	21*	-86*	74*	144%	u
CC(=O)c1ccc(NS(=O)(=O)c2cc(-c3cnc(C4CC4)o3)ccc2C)cc1	-7	-5	-10	u	u
O=C(O)/C=C\C(=O)NC1CCCCC1	-2	-30	9	-27%	16%
SMILES	CHX counter	HCMV inh	Shiga inhibitor	Pf growth 96h	Pf growth 48h
COc1ccc(C(CCN2CCCC(C)C2)c2c(OC)cc(OC)c3c(-c4ccccc4)cc(=O)oc23)cc1 (stereo unspecified)	8	-34	-8	5.9µM*	12µM*
CCN(C(C)=O)c1nnc(CSc2nc3ccccc3s2)s1	25*	136	157*	63%	140%
COc1ccc(Nc2nc(-c3ccc(C)cc3)nc3ccccc23)c(OC)c1	x	-32	x	x	x
O=C(OCc1cc(=O)n2nc(C3CC3)sc2n1)c1ccc(NC(=O)c2ccccc2F)cc1	x	-19	x	x	x
OCCNc1cnc2ccccc2n1	19*	53	51*	40%	51%
Cc1ccc(/C=N/NC(=O)c2cc3c(s2)CCCC3)o1	x	-24	x	u	8.3µM*
Cc1ccc(S(=O)(=O)Nc2cc(Cl)ccc2-n2cncn2)cc1	x	140	x	3%	-6%
CCCNC(=O)c1ccc(S(=O)(=O)c2ccc(OC)cc2)c([N+](=O)[O-])c1	1	u	-5	4%	12µM*
COc1ccc2nc(/N=C(\N)NC(=O)C(C)(C)C)nc(C)c2c1	30*	6	42*	-27%	u
CCOc1ccc(OCC)c(NC(=O)C2CCCN(S(=O)(=O)c3ccc4c(c3)oc(=O)n4C)C2)c1 (stereo unspecified)	x	7	x	x	x
CC(=O)c1ccccc1OC(=O)COc1ccc(Cl)cc1C	-2	-30	-1	-19%	31%
COc1ccc(Cc2nnc(-c3cccc(C)c3)o2)cc1OC	21*	x	43*	-3%	29%
O=c1c2ccccc2c(/C=N/NS(=O)(=O)c2ccccc2)c(O)n1-c1ccccn1	-5	16	-5	41%	-10%
Cc1occc1C(=O)N/N=C/C(Br)=C/c1ccccc1	39*	28	86*	u	40%
Cc1cccc(OCCSc2nc3ccccc3n2CC(=O)O)c1	2	59	x	u	11%
OCCNc1ncnc2c1ncn2[C@H]1CN(Cc2ccc(Cl)cc2)C[C@@H](CO)O1	x	1	x	x	x
O=C(CSc1nc2c(sc3ccccc32)c(=O)n1-c1ccccc1)NCc1ccco1	30*	-81*	44	-10%	u
CC1CCN(c2ccc(/C=N\Nc3nncn3N)cc2[N+](=O)[O-])CC1	3	13	13	13%	u
COC(=O)Cn1ncc2c3ccccc3n(C)c2c1=O	25*	45	43*	u	38%
N#C/C(=C(/O)c1ccc(F)cc1)c1nc2ccccc2s1	20*	8	20	29%	194%
O=[N+]([O-])c1cc(C(F)(F)F)ccc1NCCOc1ccccc1	48*	22	31*	55%	41%
O=C(NC(=S)Nc1ccccc1[N+](=O)[O-])c1ccccc1	45*	45	96*	-10%	116%
Cc1cc(=O)[nH]c(N/N=C/c2ccc(N(C)C)cc2)n1	24*	-3	50*	u	43%
CCCCCCOC(=O)Cc1c(C)nc(-c2ccccc2)[nH]c1=O	-5	5	-7	u	2.3µM*
COc1cc2c(cc1OC)CN(C(=O)CSc1nc(C)cc(C)c1C#N)CC2	-2	-32	-3	6.6µM*	u
CC1Cc2ccccc2N1C(=O)CN1C(=O)NC(C)(CCc2ccccc2)C1=O (stereo unspecified)	14*	19	-2	u	-29%
CCCN1C(=O)c2cc(C(=O)Nc3ccc(OC)cc3OC)ccc2C1Nc1ccc(OC)cc1OC (stereo unspecified)	6	-28	-4	u	u

Source: PubChem BioAssay (National Center for Advancing Translational Sciences (NCATS))
